Compounds without any hit were thinned out: in the full panel of roughly 79,000, 15% have a hit. Rule as the data show it: active = growth inhibition above about 70%; inactive = the rest.
How the values were obtained:
[1] = NCI Yeast Anticancer Drug Screen. Data for the rad50 strain (AID 155);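 also: 0% = growth of vehicle-only cultures of the same strain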; conditions: S. cerevisiae rad50 strain growth inhibition; at 50.0 µM; hits give high values
How it was run: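 A DNA repair-deficient yeast mutant serves as the test organism; compound-induced growth inhibition is calculated against vehicle-treated cells.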

[2] = NCI Yeast Anticancer Drug Screen. Data for the mec2-1 strain (AID 157); conditions: S. cerevisiae mec2-1 strain, at 50.0 µM, hits give high values
How it was run: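 Growth inhibition is read against vehicle-treated controls after compound exposure of the mec2-1 yeast strain, which is defective in DNA damage repair or cell cycle control.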

[3] = NCI Yeast Anticancer Drug Screen. Data for the sgs1 mgt1 strain (AID 161);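 also: 0% = growth of cultures given vehicle only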; conditions: S. cerevisiae sgs1 mgt1 strain, at 50.0 µM, hits give high values
How it was run: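 Compounds are added to genetically altered yeast, and growth is compared with cultures given vehicle alone to give percent inhibition.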

[4] = NCI Yeast Anticancer Drug Screen. Data for the cln2 rad14 strain (AID 165);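 also: 0% = growth equal to vehicle treated cultures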; conditions: S. cerevisiae cln2 rad14 strain, at 50.0 µM, hits give high values
How it was run: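 Growth inhibition, relative to vehicle-treated controls, is the read-out. The test organism is a yeast strain with defined genetic alterations, cln2 rad14.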

[5] = NCI Yeast Anticancer Drug Screen. Data for the bub3 strain (AID 167); conditions: S. cerevisiae bub3 mutant strain, at 50.0 µM, hits give high values
How it was run: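 Inhibition values come from growth of compound-treated mutant yeast normalised to vehicle-treated controls.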

[6] = NCI Yeast Anticancer Drug Screen. Data for the mlh1 rad18 strain (AID 175); conditions: S. cerevisiae mlh1 rad18 strain growth inhibition; at 50.0 µM; hits give high values
How it was run: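 Cells of a genetically altered yeast strain, deficient in DNA damage repair, were treated with compound. Their growth was then compared with that of vehicle-treated cultures to give inhibition.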

Measured: growth inhibition

COc1cc(C2c3cc4c(cc3OC(NNC(N)=S)C2C)OCO4)cc(OC)c1OC (stereo not given)
inactive: [1] -4% | [2] -17.4% | [3] 2.5% | [4] -0.2% | [5] 6.95% | [6] -9.9%

CC(C)NC(=O)c1ccc(CON)cc1
inactive: [1] 5.15% | [2] -9.7% | [3] 2.8% | [4] 23.5% | [5] 35% | [6] 9.8%

COc1cc(C=C2N=C(c3ccccc3)N(n3c(-c4ccccc4)nc4ccccc4c3=O)C2=O)cc(OC)c1OC
inactive: [1] -7.4% | [2] -6.6% | [3] 9.45% | [4] 7.85% | [5] 0.65% | [6] 21.6%

O=C1NC(=O)C(=CN2C(=O)/C(=C/c3ccc([N+](=O)[O-])cc3)SC2=S)C(=O)N1
inactive: [1] -0.4% | [2] 33.2% | [3] 40.6% | [4] 20.4% | [5] 20.6% | [6] 21.9%

COc1ccc(C2C3=C(CCCC3=O)OC3=C2C(=O)CCC3)cc1
inactive: [1] -6.85% | [2] 1.4% | [3] -16.2% | [4] -17.2% | [5] 9.65% | [6] 12.7%

N[C@@H](C[C@H]1CCC(=O)[C@@H]2O[C@H]12)C(=O)O
inactive: [1] -1.5% | [2] -12.8% | [3] -12.5% | [4] 0.35% | [5] 13.2% | [6] -10.9%

CC(=O)N1C(Nc2nccs2)CCN1c1ccccc1 (stereo not given)
inactive: [1] -43.8% | [2] -64.5% | [3] -21% | [4] 3.1% | [5] -6.75% | [6] -34.2%

COc1cccc2ccc(C(=O)c3ccccc3)nc12
inactive: [1] 34.2% | [2] -3.2% | [3] 7.8% | [4] 23.6% | [5] 28.2% | [6] 15.9%

CN1CC(=O)N(CO)/C1=N\CO
inactive: [1] -7.15% | [2] -5.45% | [3] -6.85% | [4] -10.8% | [5] 5.85% | [6] 2.05%

Cc1ccc(NC(=O)OC/C=C/c2ccccc2)cc1NC(=O)OC/C=C/c1ccccc1
inactive: [1] 17.9% | [2] 3.05% | [3] 9.05% | [4] 6.35% | [5] -8.35% | [6] 24.1%

O=C1C2=C(Nc3cc([N+](=O)[O-])ccc3N2)OC1c1ccc2c(c1)OCO2 (stereo not given)
inactive: [1] -10.4% | [2] -16.9% | [3] -15.1% | [4] 5.75% | [5] -28.2% | [6] -5.45%

OCC1CC=CCC1 (stereo not given)
inactive: [1] 2.35% | [2] -22.1% | [3] -4.35% | [4] 16% | [5] -27.1% | [6] 11.6%

CCOC(=O)C1=C(C)C/C(=N/NC(N)=O)CC1
inactive: [1] 6.35% | [2] -17.9% | [3] -0.95% | [4] 0.05% | [5] -0.95% | [6] -7.85%

CNC(=O)OCCCCCCCCCCOC(=O)NC
inactive: [1] 2.8% | [2] -0.1% | [3] 6.2% | [4] -23.7% | [5] -17.9% | [6] 4.65%

CCn1c2ccc(N=C=O)cc2c2c3[nH]c(=O)c4cccn4c3ccc21
inactive: [1] -30.9% | [2] 10.2% | [3] -9.4% | [4] 0.55% | [5] -1.8% | [6] 1.25%

O=C1c2ccccc2C(=O)N1Cc1ccccc1-c1c2nc(c(-c3ccccc3CN3C(=O)c4ccccc4C3=O)c3ccc([nH]3)c(-c3ccccc3CN3C(=O)c4ccccc4C3=O)c3nc(c(-c4ccccc4CN4C(=O)c5ccccc5C4=O)c4ccc1[nH]4)C=C3)C=C2
inactive: [1] 11.8% | [2] -1.55% | [3] -0.8% | [4] -3.4% | [5] 13.6% | [6] -14%

COc1ccc(C=Nc2ccc3c(c2)OCO3)cc1Br
inactive: [1] 16.9% | [2] 16.9% | [3] 11.7% | [4] 14.6% | [5] 9.4% | [6] 19.2%

CCCCNC(C(=O)c1ccccc1)c1ccccc1 (stereo not given)
inactive: [1] 4.85% | [2] 17.1% | [3] 0.45% | [4] -16.6% | [5] 13.9% | [6] 26.4%

CCCCC(C(N)=O)C(C)(C)C(=O)O (stereo not given)
inactive: [1] -6% | [2] -0.45% | [3] 4.9% | [4] -21.2% | [5] 9.85% | [6] -1.75%

CC(=O)c1ccccc1C(=O)O
inactive: [1] 6.05% | [2] 7.45% | [3] -6.65% | [4] 7.6% | [5] 6.25% | [6] -9.55%

Cc1ccc(C(=O)OC[C@H]2CC[C@@H](n3cc(N(C)C4CCCCC4)c(=O)[nH]c3=O)O2)cc1
inactive: [1] 2.4% | [2] -32.2% | [3] 8.7% | [4] 14.5% | [5] -2.15% | [6] 31.8%

CCN(CC)CCCNc1cccc2nc(Cl)ccc12
inactive: [1] 12.1% | [2] 18.6% | [3] 37.2% | [4] 24.5% | [5] 2.65% | [6] 9.25%

COC(=O)C1=Cc2cc(OC)c(OC)cc2[C@H](c2ccc(OC)c(OC)c2)C1C(=O)OC (stereo not given in full)
inactive: [1] -6.8% | [2] -11.7% | [3] -31.4% | [4] 0.95% | [5] 18.2% | [6] 1.45%

COC(=O)C(=O)c1c2ccccc2n2ccc3c4ccccc4[nH]c3c12
inactive: [1] 25.9% | [2] 8.9% | [3] -5.75% | [4] 10.1% | [5] 9.6% | [6] 10.5%

O=C(O)c1c(O)cc(=O)oc1-c1ccccc1Cl
inactive: [1] -17.4% | [2] -23.2% | [3] -17.4% | [4] -13.6% | [5] -18.9% | [6] -16.9%

C/C(CC(C)C)=N/Nc1ccc([N+](=O)[O-])cc1[N+](=O)[O-]
inactive: [1] 5.85% | [2] -2.05% | [3] 2.65% | [4] -42.6% | [5] 19.9% | [6] 26.8%

NC(=O)c1ccc(NC=O)cc1
inactive: [1] -10.3% | [2] 22.2% | [3] -18.9% | [4] 25.1% | [5] -18.1% | [6] -18.9%

O=C(CC(=O)N(C(=O)c1ccccc1)c1ccc(Cl)cc1)N/N=C\c1cc(N=Nc2ccccc2Cl)ccc1O
inactive: [1] -13.8% | [2] -10.1% | [3] 14.8% | [4] 15.2% | [5] -21.4% | [6] 9.1%

O=C1OC(c2ccc(Cl)c3ccccc23)c2ccccc21 (stereo not given)
inactive: [1] 58.6% | [2] 19.2% | [3] 34.4% | [4] 28.6% | [5] 12.8% | [6] 43.3%

CS(=O)(=O)N/N=C/C1C=CC=CC1 (stereo not given)
inactive: [1] -6.9% | [2] 0.7% | [3] -6.25% | [4] -24.4% | [5] -12.2% | [6] -26.6%

CCOC(=O)c1c(-c2ccc(OC)cc2)c(C#N)c(=S)n(C2OC(CO)C(O)C(O)C2O)c1C (stereo not given)
inactive: [1] 17.7% | [2] -9.5% | [3] 3.05% | [4] 6.3% | [5] 22.4% | [6] 10.1%

CCCCCCCCOC(=O)Nc1ccc(S(=O)(=O)CC)cc1
inactive: [1] -3.3% | [2] -7.2% | [3] -23.3% | [4] -31.9% | [5] -2.15% | [6] -22.2%

NCCN1C(=O)c2ccccc2C1(O)c1ccc(Cl)cc1 (stereo not given)
inactive: [1] -6.25% | [2] -35.4% | [3] -7% | [4] -4.6% | [5] -14.9% | [6] -0.65%

CC1=NN(c2cc(Cl)c(S(=O)(=O)O)cc2Cl)C(=O)C1N=Nc1ccc(S(=O)(=O)O)cc1 (stereo not given)
inactive: [1] -6.3% | [2] -19.8% | [3] -8% | [4] 2.05% | [5] -5.8% | [6] -0.9%

CC(NC(=O)C(OC(=O)C(C)NC(=O)OC(C)(C)C)C(C)C)C(=O)OC(C(=O)O)C(C)C (stereo not given)
inactive: [1] -24.2% | [2] 10.3% | [3] -5.75% | [4] -1.1% | [5] 2.1% | [6] -7.15%

[Fe+2].[NH-]C(Cc1ccc(O)cc1)C(=O)O.[NH-]C(Cc1ccc(O)cc1)C(=O)O (stereo not given)
inactive: [1] 15.1% | [2] 8.25% | [3] 24.1% | [4] 23.4% | [5] -2.4% | [6] 30.1%

FCCCCSc1ncnc2nc[nH]c12
inactive: [1] -25.3% | [2] -15.2% | [3] -24.7% | [4] -33.4% | [5] -11.5% | [6] -17.2%

COc1ccc2ccccc2c1C(Cc1ccccc1)NCCO (stereo not given)
inactive: [1] -17.2% | [2] -20.4% | [3] -2.3% | [4] -4.95% | [5] -0.55% | [6] -2.75%

[N-]=[N+]=NCC(O)Cn1cnc2c(NC(=O)c3ccccc3)ncnc21 (stereo not given)
inactive: [1] -14.7% | [2] -0.15% | [3] 0.85% | [4] -16.1% | [5] 8.6% | [6] 7.2%

Cc1cccc(Cl)c1N=Nc1c(C)nc(N)nc1-c1ccccc1
inactive: [1] 7.1% | [2] 15.8% | [3] 5.8% | [4] -11.5% | [5] 1.1% | [6] 7.8%

Reference: PubChem BioAssay (NCI)
